The record followed here is article PMC5540273 (PLoS ONE, 2017).
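Note: KINOMEscan kinase panel screen.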

One test concerns EPHB2. Conditions: concentration: 1 μM, replicates: in singlicate; n = 1.
Consider `COc1cccc(-c2ccc3c(NC(=O)C4CC4)n[nH]c3n2)c1` [SB-710903], for which the “%Inh” value was 24%. For `CC(=O)N1CCN(c2ccc(Nc3nccc(-c4sc(C(C)C)nc4-c4cccc(NS(=O)(=O)c5cccc(Cl)c5)c4)n3)cn2)CC1` [GSK1660437], the “%Inh” value is recorded as 0%. Still for that read-out and setting: then `C[C@@H]1CC[C@@H](C(=O)Nc2ccccc2)CN1c1cc(-c2ccc3c(N)n[nH]c3c2)nc(N)n1` [GSK2286062], with 0%. Take `Clc1ccc(-c2nn3ncccc3c2-c2ccnc(Nc3ccc4c(c3)OCCO4)n2)cc1` [GW829116]: the “%Inh” value is reported as 13%. On the same count and under the same terms, then `Cc1ccc(C(=O)N2CC[C@@H](O)C2)cc1-n1c(C)cc(OCc2ccc(F)cc2F)c(Br)c1=O`, with 8%. Still for that read-out and setting: then `CC(=O)Nc1nc2cnc(Nc3cc(NC(=O)c4cccc(C5(C#N)CC5)c4Cl)ccc3C)nc2s1`, with 50%; and `c1ccc(-c2cnc3nccnn23)cc1` [AH20685], with 0%. On the same count and under the same terms, then `CCn1c(-c2nonc2N)nc2c(C#CC(C)(C)O)nc(OC[C@H](N)c3ccccc3)cc21` [GSK943949], with 0%; and `Cl.Cl.NCC(C(=O)Nc1cc(Br)c(-c2ccnc3[nH]ccc23)s1)c1ccccc1` (stereo not shown) [GSK1269851], with 0%.

For the molecule `COc1cccc(C2=C(Nc3ccc(Cl)c(C(=O)O)c3)C(=O)NC2=O)c1` [SB-390769], the “%Inh” value is reported as 23%. Still for that read-out and setting: then `Cc1cccc(Nc2nc(N[C@H]3CCNC3)ncc2C(N)=O)c1.Cl` [GSK2197149], with 0%.

The next test deals with EPHB3. As to conditions: concentration: 1 μM, replicates: in singlicate; n = 1.
Take `Cc1ccc(C(=O)Nc2ccc(Nc3ccnc4cc(-c5nccs5)ccc34)cc2O)cc1.Cl` [GW494702]: the “%Inh” value came out at 20%. On the same count and under the same terms, then `CC(C)c1nc(-c2cccc(NS(=O)(=O)c3c(F)cccc3F)c2F)c(-c2ccnc(Nc3ccc(N4CCOCC4)nc3)n2)s1` [GSK2008607], with 0%. For `Cl.c1ccc(-c2ccc3c(Nc4ccc5[nH]ccc5c4)ccnc3c2)nc1` [GW440138], the “%Inh” value is reported as 1%. The same measure, in the same setting: for `Nc1ncc(-c2cccnc2)c2scc(-c3ccc4c(c3)CCN4C(=O)Cc3ccccc3)c12` [GSK683281] the value was 12%; for `COc1cc(Nc2nccc(-c3c(-c4cccc(NC(=O)c5c(F)cccc5F)c4)nn4ccccc34)n2)cc(OC)c1OC` [GSK323521], 1%; for `CCc1ccc(-c2ccc3c(c2)-c2c(cnn2C)S(=O)(=O)N3C)cc1`, 0%. The same measure, in the same setting: then `COC(=O)Nc1nc2cc(Oc3ccc(NC(=O)Nc4cc(C(F)(F)F)ccc4F)cn3)ccc2[nH]1.Cl.Cl` [GW681170], with 12%. Still for that read-out and setting: for `Cc1occc1-c1ncc(OC[C@@H](N)Cc2c[nH]c3ccccc23)cc1-c1ccc2[nH]nc(C)c2c1.O=C(O)C(F)(F)F` [GSK682037] the value was 17%. As for `O=C(Nc1cccc(Oc2ccc3nc(NC(=O)C4CC4)cn3n2)c1)c1ccccc1C(F)(F)F`, the “%Inh” value was found to be 7%. The same measure, in the same setting: for `CSc1cccc2c(-c3ccncn3)c(-c3ccc(F)cc3)nn12` [GW514786] the value was 4%; for `COc1cc(Nc2ncc3c(C)nc(-c4cc5ccccc5[nH]4)n3n2)cc(OC)c1OC` [GW869516], 0%; for `O=C(Nc1cccc(-c2nn3ccccc3c2-c2ccnc(Nc3cccc(C(F)(F)F)c3)n2)c1)c1c(F)cccc1F` [GSK292658], 5%.

For the molecule `CNC(=O)c1ccccc1Nc1nc(Nc2ccc(N3CCOCC3)cc2)ncc1Cl.Cl` [GSK1576028], the “%Inh” value is 2%. Same read-out and setting: for `Cl.c1ccc(-c2ccc3c(Nc4ccc5[nH]ncc5c4)ccnc3c2)nc1` [GW440137] the value was 0%; for `Cl.Cl.NCC(NC(=O)c1cc(-c2ccccc2)c(-c2ccnc3[nH]ccc23)s1)c1ccccc1` (stereo not shown) [GSK1321561], 7%. The same measure, in the same setting: for `COc1cc2c(cc1OCCN1CCNCC1)ncc1c3ccc(C#N)cc3[nH]c21` the value was 0%; for `CCn1c(-c2nonc2N)nc2c(C#CC(C)(C)O)ncc(OCCCCN)c21.O=C(O)C(F)(F)F.O=C(O)C(F)(F)F` [GSK507274], 27%; for `COc1cc(Nc2nccc(-c3c(-c4cccc(NC(=O)c5c(F)cccc5F)c4)nn4ncccc34)n2)cc(OC)c1OC` [GSK327238], 0%. On to `COc1cc(Nc2nccc(N3CCC(NC(=O)Nc4cccc(C(C)=O)c4)C3)n2)cc(OC)c1OC` (stereo not shown) [GSK1379753], for which the “%Inh” value was found to be 13%. Same read-out and setting: then `CN(C)S(=O)(=O)c1cc(-c2ccc3nccc(-c4cccc(S(N)(=O)=O)c4)c3c2)cnc1N` [GSK1669921], with 11%.
